Bioassay records: PubChem, National Center for Advancing Translational Sciences (NCATS)
Most compounds without a hit are left out; they make up all but 2.4% or so of the library.
Pol iota inh = qHTS for Inhibitors of Polymerase Iota; DNA polymerase iota (Homo sapiens), Q9UNA4; Pol iota fluorescent replication assay, 10 min; Potency, µM (series often up to 115 µM), for the others: at the highest dose activity, negative = inhibition, actives largely listed as inhibitors; 390,000 tested, 1% active
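Fluorescent replication assay read twice, at 0 min and 10 min after adding 50 nM (final) substrate. Enzyme (10 nM) and compounds were first incubated 15 min at room temperature; enzyme-free buffer wells were negative controls.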
FEN1 inh-1 = qHTS Assay for the Inhibitors of Human Flap endonuclease 1 (FEN1) | P39748 | Recombinant FEN1 flap cleavage, fluorescence, 15 min | Potency, µM (highest dose often 114 µM), for the others: top-dose activity change, negative = inhibition, actives largely listed as inhibitors | 390,000 tested, 0.35% active | AID 588795, 2011; note: % is set by controls: 0 for no effect and ±100 for the full control effect; nearly all actives have a fitted effect of over 65% in size
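Quantitative HTS format: each compound was titrated, incubated with 10 nM nuclease for 15 min at room temperature, then challenged with flap substrate at 50 nM final. Signal change over 15 min gave concentration–effect curves.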
WRN inhibitor = qHTS for Inhibitors of WRN Helicase; Bifunctional 3'-5' exonuclease/ATP-dependent helicase WRN (Homo sapiens), Q14191; WRN helicase unwinding, fluorescent forked duplex, kinetic; Potency, µM (doses to about 114 µM), for the others: at the highest dose activity change, negative = inhibition, hits mostly inhibitors; 360,000 tested, 0.46% active; AID 651768, 2012; note: % is set by controls: 0 for no effect and ±100 for the full control effect; nearly all actives have a fitted effect of over 55% in size
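WRN at 20 nM final was preincubated with compound for 15 min at room temperature; reaction started with 100 nM forked duplex oligonucleotide carrying fluorophore and quencher plus 2 mM ATP (final). Unwinding followed kinetically by red fluorescence (ex 525/em 598 nm).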
POLH inh = qHTS for Inhibitors of Polymerase Eta. AID 588591, 2011. recombinant Pol eta, fluorescent DNA replication assay. Potency, µM (top dose mostly 114 µM), without a hit: at the top dose activity change, negative = inhibition, most hits filed as inhibitors. 390,000 tested, 1.2% active; note: % is set by controls: 0 for no effect and ±100 for the full control effect
Target sequence (Q9Y253 whole entry, looked up): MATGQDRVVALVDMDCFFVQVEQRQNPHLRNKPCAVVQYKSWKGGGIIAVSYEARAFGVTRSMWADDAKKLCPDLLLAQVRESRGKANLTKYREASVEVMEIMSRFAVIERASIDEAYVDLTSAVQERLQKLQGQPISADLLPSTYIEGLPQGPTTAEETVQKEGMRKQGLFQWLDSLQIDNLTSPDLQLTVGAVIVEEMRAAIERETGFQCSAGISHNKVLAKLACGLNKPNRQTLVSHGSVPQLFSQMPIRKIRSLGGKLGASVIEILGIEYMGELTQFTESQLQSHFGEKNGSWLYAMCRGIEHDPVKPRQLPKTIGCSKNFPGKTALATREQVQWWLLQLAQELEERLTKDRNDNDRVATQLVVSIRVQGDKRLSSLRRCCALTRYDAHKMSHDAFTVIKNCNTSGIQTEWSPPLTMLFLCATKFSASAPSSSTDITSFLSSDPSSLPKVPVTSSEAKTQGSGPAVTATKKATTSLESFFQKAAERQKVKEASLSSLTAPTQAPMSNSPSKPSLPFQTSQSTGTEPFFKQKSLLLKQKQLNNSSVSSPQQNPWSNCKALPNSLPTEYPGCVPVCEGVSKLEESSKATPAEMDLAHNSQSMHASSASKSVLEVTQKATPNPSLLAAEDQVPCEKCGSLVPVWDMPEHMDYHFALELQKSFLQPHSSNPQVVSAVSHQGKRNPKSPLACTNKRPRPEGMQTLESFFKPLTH
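Pol eta at 10 nM preincubated with compounds 15 min at room temperature; reaction started with fluorescent substrate (50 nM final) and read kinetically at 0 and 10 min.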
Pol beta inh = qHTS Assay for Inhibitors of DNA Polymerase Beta | P06746 | Pol beta primer extension/strand displacement, fluorescence kinetic | Potency, µM (highest dose often 114 µM), for the others: top-dose activity change, negative = inhibition, actives largely listed as inhibitors | 340,000 tested, 1.3% active; note: % is set by controls: 0 for no effect and ±100 for the full control effect
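Human Pol beta at 10 nM; strand-displacement substrate 50 nM final. Compound exposure 15 min at room temperature before start, reaction 10 min at room temperature.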
Pol kappa inh = qHTS for Inhibitors of Polymerase Kappa | purified Pol kappa, fluorescent DNA synthesis assay, 10 min | Potency, µM (doses to about 107 µM), for inactives: at the highest dose activity, negative = inhibition, usual class: inhibitors | 400,000 tested, 0.53% active; note: % is set by controls: 0 for no effect and ±100 for the full control effect
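Fluorescent qHTS in 1536-well format: enzyme (10 nM) and compound sat 15 min at room temperature before 50 nM substrate (final) was added. Signal taken at 0 and 10 min; no-enzyme buffer wells were negative controls.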
FEN1 inh-2 = qHTS Assay for the Inhibitors of FEN1: Confirmatory Assay for Cherry-picked Compounds; shares compounds with FEN1 inh-1; FEN1 flap cleavage, TAMRA/BHQ2 fluorogenic DNA substrate; AID 720498, 2013; 880 tested, 79% active; Potency, µM, usual class: inhibitors; note: nearly all actives have a fitted effect of over 60% in size
Numbers without * were called inactive; ? = inconclusive; . = no result shown; [ ] = another dose, or the depositor's remark. Calls come from the whole dose curve; as a rule, active = well fitted curve in the direction sought with a large enough effect; inconclusive = small, poorly fitted or top-dose-only effect, or another doubt; inactive = no such curve, though single readings can be large; an effect the other way counts as inactive or inconclusive. Potency is the fitted concentration of half-maximal effect.

SMILES	Pol iota inh	FEN1 inh-1	WRN inhibitor	POLH inh	Pol beta inh	Pol kappa inh	FEN1 inh-2
O=C(/C=C/c1ccc([N+](=O)[O-])cc1)N1CCN(S(=O)(=O)c2ccccc2)CC1	-2%	2%	-21%	-7%	.	-9%	.
CCCCN(CC)CCCNC(=O)c1cc2c(-c3ccc(OC)c(OC)c3)nn(C)c2s1	?	35µM*	-29%	?	3.5µM*	-23%	34*
C=C1[C@@H](O)CN(Cc2ccc(OC)cc2)S1(=O)=O	3%	-1%	.	.	.	-8%	.
CCN1CCCC1CNC(=O)c1ccc2c(c1)NC(=O)/C(=C\c1ccccc1Cl)S2 (centres undefined)	.	.	21%	-23%	.	.	.
CC(=O)Nc1nc(-c2ccccc2)cc(-c2ccco2)c1C#N	11%	-5%	2%	-4%	.	-3%	.
CC1CCCC(NC(=O)COC(=O)c2ccc([N+](=O)[O-])s2)C1C (centres undefined)	89µM*	-24%	-8%	?	.	-19%	6*
CN(Cc1ccccc1C#N)S(=O)(=O)c1cccs1	30%	-3%	0%	-10%	2%	6%	.
Cc1cc(/C=N/Nc2ccc([N+](=O)[O-])cn2)c(C)n1-c1ccccc1	24%	-2%	-12%	-14%	-1%	-12%	.
CCOc1ccc2c(C)nc(NC3=NC(C)(C)C=C(C)N3)nc2c1	4%	45µM*	95%	5%	-1%	7%	27*
CC(=O)Nc1ccc(-c2nnc(SCC(=O)c3ccc([N+](=O)[O-])cc3)o2)cc1	1%	-4%	.	-17%	3%	2%	.
Cc1cccc(NC(=O)CN2C(=O)S/C(=C\c3ccc(-c4cccc(C(=O)O)c4C)o3)C2=O)c1	?	40µM*	-10%	35µM*	7%	-17%	67*
Cc1ccc2cccc(NC(=O)c3ccc(-c4cccc(Cl)c4)o3)c2n1	-24%	-7%	.	3%	23%	-3%	.
CN(C)S(=O)(=O)c1cccc(NC(=O)COC(=O)c2ccc([N+](=O)[O-])o2)c1	10%	50µM*	-5%[57.1 µM]	?	-16%	-17%	19*
CCc1cc2c(cc3c(=O)n(CC(=O)NCCc4ccccc4)ncn32)s1	6%	2%	.	-10%	?	-9%	.
CCC(=O)N1CCCc2cc(S(=O)(=O)N3CCC(C(=O)Nc4ccc(C#N)cc4)CC3)ccc21	-3%	-9%	.	-10%	16%	-4%[60.1 µM]	.
Cc1ccc(CN(Cc2ccco2)C(=O)COc2ccc(Cl)cc2)o1	19%	-21%	.	-18%	4%	-24%	.
Cc1ccc(C)c(N2CCN(C(=O)c3cnn(C(C)(C)C)c3C3CCN(C(=O)OC(C)(C)C)CC3)CC2)c1	8%	-20%	.	-21%	10%	-4%	.
CCOc1ccc(CNC(=O)C2CCN(c3nnc(C)c4c(C)n(-c5ccc(C)cc5)nc34)CC2)cc1	?	?	-32%[11.6 µM]	?	7.9µM*	-37%	?
Cc1ccc(Cn2c(=O)n(Cc3ccccc3Cl)c(=O)c3cccnc32)cc1	-2%	19%	.	-19%	6%	-1%	.
O=C1Nc2ccccc2Oc2cc([N+](=O)[O-])cc(Oc3ccccc3)c21	?	?	?	?	?	-39%	85*
O=C(COC(=O)c1ccc([N+](=O)[O-])o1)NCc1ccc2c(c1)OCO2	?	18µM*	15%	79µM*	.	-24%	7.6*
O=C(Nc1ccccc1C(F)(F)F)Nc1c[nH]c(=O)[nH]c1=O	6%	-4%	.	-23%	3%	-1%	.
c1cc2ccc3ccc(CN4CCOCC4)c4ccc(c1)c2c34	10%	-25%	2%	-11%	29%	-5%	.
CCC(=O)N(CCC(c1ccco1)C(C)C)Cc1ccccc1 (centres undefined)	137%	15%	-9%	-22%	3%	-8%	.
O=[N+]([O-])c1cccnc1S(=O)(=O)c1ccccc1	27%	12%	-29%	-2%	13%	-4%	.
SMILES	Pol iota inh	FEN1 inh-1	WRN inhibitor	POLH inh	Pol beta inh	Pol kappa inh	FEN1 inh-2
CCOc1ccc(NS(=O)(=O)c2ccc3[nH]cc(C(=O)NC4CCCC4)c(=O)c3c2)cc1	?	-7%	.	-5%	?	-33%	.
CCCCNS(=O)(=O)c1ccc2nc(-c3cccnc3)cc(C(=O)NCCCOC)c2c1	47%	9%	-7%	1%	1%	-11%	.
COc1cc(/C=C2\SC(=S)N(C(Cc3ccccc3)C(=O)O)C2=O)ccc1O (centres undefined)	?	?	50µM*	?	50µM*	?	?
COc1ccc(-n2ncc(C(=O)N3CCc4ccccc4C3)c2C2CCN(C(=O)OC(C)(C)C)CC2)cc1	13%	-7%	.	-19%	0%	-4%	.
COc1ccc(-c2c(-c3ccccc3)c(C(=O)C(=O)NCCCN(C)C)n3ccc4cc(OC)c(OC)cc4c23)cc1OC	102%	40µM*	-10%	?	-41%	?	34*
CN(C)c1ncc2nc(CCc3ccccc3)c(=O)n(Cc3cccs3)c2n1	.	.	.	.	.	-7%[60.1 µM]	.
O=C(COC(=O)c1ccc([N+](=O)[O-])o1)NC1CCCc2ccccc21 (centres undefined)	?	?	-30%	?	.	-21%	24*
COC1C=CC23c4cc5c(cc4CN(CC2O)C3C1)OCO5 (centres undefined)	.	.	.	.	.	-20%[60.1 µM]	.
O=C1/C(=C/c2cccnc2)CC/C1=C\c1cccnc1	12%	-3%	7%	-9%	0%	-8%	.
COc1cc(/C=C2\SC(=S)N(Nc3ccccc3)C2=O)ccc1O	50µM*	?	16µM*	?	11µM*	-31%	85*
CCOc1ccc2nc(NC3=NC(C)(C)C=C(C)N3)nc(C)c2c1	13%	40µM*	86%	-6%	27%	7%	17*
COc1cccc(Nc2ncc3nc(C)c(=O)n(C4CC4)c3n2)c1	.	.	.	.	.	0%[60.1 µM]	.
COCCn1c(=NC(=O)c2ccc3c(c2)OCCO3)sc2cc(S(N)(=O)=O)ccc21	?	-2%	-9%[11.6 µM]	-26%	-20%	-34%	?
CC(=O)Nc1ccc(NC(=O)CCc2ccc(C)o2)cc1	19%	21%	-1%	-18%	26%	8%	.
CCNc1nc(N2CCCN(C)CC2)nc2cc(OC)c(OC)cc12	0%	?	.	.	.	-1%	.
COc1cc(/C=C2/SC(=S)N(CC3CCCO3)C2=O)ccc1O (centres undefined)	?	45µM*	79µM*	?	?	-21%	43*
O=c1c2ccccc2nc(N/N=C/c2ccc(O)cc2)n1O	-6%	25µM*	-11%[57.1 µM]	-14%	6%	0%	30*
